Consider 26 compounds from PubChem BioAssay AID1851 (National Center for Advancing Translational Sciences (NCATS), 2009).

A word on the AC50: it is the midpoint of the concentration-response curve, whichever way the signal moves.

SMILES strings stand for the structures. “And” between values parts separate entries of the source, which are not always exact repeats. Identical values can stand only once. The campaign covered roughly 16,000 compounds. About 2,600 (16%) were called active. Inconclusive results (about 20%) are left out. Calls follow the shape of the dose curve; as a rule, active = well fitted curve in the direction sought with a large enough effect; inconclusive = small, poorly fitted or top-dose-only effect, or effect the other way; inactive = no such curve, though single readings can be large or run the other way. The list is a sample of the results.
% is scaled to controls: 0 for no effect and ±100 for the full control effect.

Chain of Cytochrome P450 2D6 (Homo sapiens) (P10635 whole entry, looked up): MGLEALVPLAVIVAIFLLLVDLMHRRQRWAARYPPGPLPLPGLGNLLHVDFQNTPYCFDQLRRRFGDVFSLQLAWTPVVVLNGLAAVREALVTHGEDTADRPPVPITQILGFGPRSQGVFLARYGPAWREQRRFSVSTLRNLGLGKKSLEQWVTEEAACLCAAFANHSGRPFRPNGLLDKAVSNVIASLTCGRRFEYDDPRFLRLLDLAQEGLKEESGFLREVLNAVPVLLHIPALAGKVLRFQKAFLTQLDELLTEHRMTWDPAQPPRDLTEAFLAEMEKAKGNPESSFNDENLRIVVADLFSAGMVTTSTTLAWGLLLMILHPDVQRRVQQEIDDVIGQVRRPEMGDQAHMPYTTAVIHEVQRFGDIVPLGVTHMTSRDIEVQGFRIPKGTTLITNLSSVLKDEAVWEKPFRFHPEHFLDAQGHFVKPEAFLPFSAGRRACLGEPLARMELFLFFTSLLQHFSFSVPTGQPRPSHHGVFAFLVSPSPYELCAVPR

The assay concerns the target Cytochrome P450 2D6 (Homo sapiens) (UniProt P10635). The assay is described as follows: Cytochrome panel assay with activity outcomes. The conditions noted are these: recombinant CYP, pro-luciferin dealkylation, luminescence, p450-cyp2d6; series mostly up to 57.1 µM.
On to `CC(C)NNC(=O)c1ccncc1`, for which the AC50 entry was “inactive”. Still for that read-out and setting: the result for `Cc1cc(=O)oc(C)c1C(=O)Nc1ccc(Cl)cn1` reads “inactive”; that for `COc1ccc(-n2c3c(c(=O)[nH]c2=O)C(C(F)(F)F)(C(F)(F)F)N=C(CC(C)C)N3)cc1`, “inactive”. As to `Cc1ccc2cc(C(=O)O)c(C)nc2c1`, the AC50 result is “inactive”. Regarding `O=C(O)c1ccc(NS(=O)(=O)Cc2ccccc2)cc1`, the activity, negative = inhibition is 0.0348% [at 11.4 µM] (inactive).

In the case of `O=C(Nc1ccccc1)N[C@H]1C[C@H](C(=O)O)Nc2cc(Cl)cc(Cl)c21`, the AC50 was 12.6 µM (active). In the case of `Cc1ccc(C2CC(=O)c3cnc(N4CCc5ccccc5C4)nc3C2)cc1` (stereo unspecified), the AC50 result was “inactive”. As to `C[C@@](N)(Cc1ccc(O)cc1)C(=O)O`, the AC50 result was “inactive”. As to `Nc1nc(-c2cccnc2)cc(-c2cc(-c3cccnc3)nc(N)n2)n1`, the activity, negative = inhibition is -6.86% [at 11.4 µM] (inactive). Still for that read-out and setting: the result for `O=C(O)CC[C@]1(C(=O)O)CCC(=O)c2ccccc21` reads 10.4% [at 11.4 µM] (inactive). `COc1ccc(C(=O)NC(=S)NC(C)C)cc1Br`: the AC50 result is “inactive”. In the case of `Cc1ccc(-c2nn3c(C)nnc3c3ccccc23)cc1S(=O)(=O)NCCN1CCOCC1`, the AC50 entry is “inactive”. Turning to `NCCNC(=O)c1ccc(Cl)cc1`, the AC50 entry is “inactive”. On to `O=C(Nc1nccs1)C1Cc2ccccc2CN1S(=O)(=O)c1ccc(F)cc1` (stereo unspecified), for which the AC50 was 12.6 µM (active). On the same count and under the same terms, for `CCN(CC)C(=S)SSC(=S)N(CC)CC` the value was “inactive”; for `CCNc1ncc2nc(CCc3ccccc3)c(=O)n(Cc3cccc(OC)c3)c2n1`, “inactive”. Take `COc1ccc([C@@H](Nc2ccccn2)c2cc(C(C)(C)C)cc(C(C)(C)C)c2O)cc1`: the activity, negative = inhibition was -16.7% [at 11.4 µM] (inactive). Consider `COc1cc2cc3c4cc(OC)c(OC)cc4cc[n+]3c(C)c2cc1OC`, for which the activity, negative = inhibition is 4.46% [at 25.6 µM] (inactive).

Regarding `CC(=O)N1CCC[C@@]2(CCN(Cc3nccs3)C2)C1`, the AC50 result is “inactive”.

For `NCCCNCCCCNCCCN`, the AC50 entry was “inactive”. As to `Cc1cc(C(C)(C)C)c(O)c(C)c1CC1=NCCN1`, the AC50 is 12.6 µM (active) and 3.98 µM (active) and 39.8 nM (active). Still for that read-out and setting: the result for `CCOC(=O)CSc1nnc(CNC(=O)c2ccc(OC)cc2)n1C1CCCCC1` reads “inactive”. Turning to `Cc1[nH]nc(-c2ccc(OCc3cnn(-c4ccccc4)c3)cc2O)c1Oc1ccccc1F`, the AC50 is 11.2 µM (active).

For `CCOC(=O)c1c(NC(C)=O)sc2c(OC)cccc12`, the AC50 result is “inactive”. Take `Nc1cc(Cl)ccc1Oc1ccccc1`: the AC50 entry is “inactive”. Consider `COc1ccc(NC(=O)N2CC3(CCN(C(=O)c4csnn4)CC3)C2)cc1`, for which the AC50 result is “inactive”.
